# In the supplement of paper PMC8728848:
# This is one part of a sample in which the strongest signals are shown more often than they occur.
# B1: MPA (Maclura pomifera) (protein)
# chain: GVTFDDGAYTGIREINFEYNSETAIGGLRVTYDLNGMPFVAEDHKSFITGFKPVKISLEFPSEYIVEVSGYVGKVEGYTVIRSLTFKTNKQTYGPYGVTNGTPFSLPIENGLIVGFKGSIGYWLDYFSIYLSLNGPNGKSQSIIVGPWGDRVTN
# B2: MGL6A (Homo sapiens) (protein)
# chain: MTRTYENFQYLENKVKVQGFKNGPLPLQSLLQRLCSGPCHLLLSLGLGLLLLVIICVVGFQNSKFQRDLVTLRTDFSNFTSNTVAEIQALTSQGSSLEETIASLKAEVEGFKQERQAVHSEMLLRVQQLVQDLKKLTCQVATLNNNGEEASTEGTCCPVNWVEHQDSCYWFSHSGMSWAEAEKYCQLKNAHLVVINSREEQNFVQKYLGSAYTWMGLSDPEGAWKWVDGTDYATGFQNWKPGQPDDWQGHGLGGGEDCAHFHPDGRWNDDVCQRPYHWVCEAGLGQTSQESH
# Experiments:
# Assay in all cases: glycan array binding signal (z-score within array); higher = stronger binding
# Conditions in all cases: glycan notation: IUPAC condensed, linker removed
# [1] = molecular target: Fuc(a1-2)Gal(b1-3)GalNAc
# Method in brief: (§1)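 Negative Z-scores can be read as non-binding. The Z-score is calculated within each array and then averaged across arrays of one protein sequence at different concentrations or buffers and across linkers. Arrays, 3228 in all, were curated from the Consortium for Functional Glycomics database and kept only where the protein sequence was available.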
# [2] = molecular target: Fuc(a1-4)GlcNAc
# Method in brief: as §1
# [3] = molecular target: Gal(a1-3)[Gal(a1-4)]Gal(b1-4)GlcNAc
# Method in brief: as §1
# [4] = molecular target: Gal(b1-3)GalNAc(b1-3)Gal(a1-4)Gal(b1-4)Glc
# Method in brief: as §1
# [5] = molecular target: Gal(b1-4)GalNAc(b1-3)[Fuc(a1-2)]Gal(b1-4)GlcNAc
# Method in brief: as §1
# [6] = molecular target: Gal(b1-4)GlcNAc(b1-3)GalNAc
# Method in brief: as §1
# [7] = molecular target: Gal(b1-4)GlcNAc(b1-6)GalNAc
# Method in brief: as §1
# [8] = molecular target: Gal3S6S(b1-4)GlcNAc
# Method in brief: as §1
# [9] = molecular target: GalNAc(b1-3)GalNAc
# Method in brief: as §1
# [10] = molecular target: GlcNAc(b1-2)Gal(b1-3)GalNAc
# Method in brief: as §1
# [11] = molecular target: GlcNAc(b1-3)Gal(b1-3)GalNAc
# Method in brief: as §1
# [12] = molecular target: GlcNAc(b1-3)GalNAc
# Method in brief: as §1
# [13] = molecular target: GlcNAc(b1-6)Gal(b1-4)GlcNAc
# Method in brief: as §1
# [14] = molecular target: Man(a1-2)Man(a1-3)[Man(a1-6)]Man(a1-6)[Man(a1-2)Man(a1-3)]Man(b1-4)GlcNAc(b1-4)GlcNAc
# Method in brief: as §1
# [15] = molecular target: Man(b1-4)GlcNAc
# Method in brief: as §1
# [16] = molecular target: Neu5Ac(a2-8)Neu5Ac(a2-8)Neu5Ac
# Method in brief: as §1
# [17] = molecular target: Fuc(a1-2)Gal(b1-4)GlcNAc(b1-6)GalNAc
# Method in brief: as §1
# [18] = molecular target: Fuc(a1-2)Gal(b1-4)[Fuc(a1-3)]GlcNAc(b1-3)GalNAc
# Method in brief: as §1
# [19] = molecular target: Fuc(a1-2)[Gal(a1-3)]Gal
# Method in brief: as §1
# [20] = molecular target: Fuc(a1-2)[Gal(a1-3)]Gal(b1-3)GalNAc
# Method in brief: as §1
# [21] = molecular target: Fuc(a1-2)[Gal(a1-3)]Gal(b1-4)GlcNAc(b1-6)GalNAc
# Method in brief: as §1
# [22] = molecular target: Fuc(a1-2)[GalNAc(a1-3)]Gal(b1-3)GalNAc(a1-3)[Fuc(a1-2)]Gal(b1-4)GlcNAc
# Method in brief: as §1
# [23] = molecular target: Fuc(a1-2)[GalNAc(a1-3)]Gal(b1-4)Glc
# Method in brief: as §1
# [24] = molecular target: Fuc(a1-2)[GalNAc(a1-3)]Gal(b1-4)GlcNAc(b1-2)Man
# Method in brief: as §1
# [25] = molecular target: Fuc(a1-2)[GalNAc(a1-3)]Gal(b1-4)[Fuc(a1-3)]GlcNAc
# Method in brief: as §1
# [26] = molecular target: Fuc(a1-2)[GalNAc(a1-4)]Gal(b1-4)GlcNAc
# Method in brief: as §1
# [27] = molecular target: Fuc(a1-2)[GalNAc(b1-3)]Gal
# Method in brief: as §1
# [28] = molecular target: Fuc(a1-3)[Gal(b1-4)]GlcNAc(b1-2)Man(a1-6)[Gal(b1-4)GlcNAc(b1-2)Man(a1-3)]Man(b1-4)GlcNAc(b1-4)GlcNAc
# Method in brief: as §1
# [29] = molecular target: Gal(a1-3)Gal(b1-3)GlcNAc(b1-6)GalNAc
# Method in brief: as §1
# [30] = molecular target: Gal(a1-3)Gal(b1-3)[Fuc(a1-4)]GlcNAc(b1-2)Man(a1-3)[Gal(a1-3)Gal(b1-3)[Fuc(a1-4)]GlcNAc(b1-2)Man(a1-6)]Man(b1-4)GlcNAc(b1-4)GlcNAc
# Method in brief: as §1
# [31] = molecular target: Gal(a1-3)Gal(b1-4)GlcNAc(b1-2)Man(a1-3)[Gal(a1-3)Gal(b1-4)GlcNAc(b1-2)Man(a1-6)]Man(b1-4)GlcNAc(b1-4)GlcNAc
# Method in brief: as §1
# [32] = molecular target: Gal(a1-3)Gal(b1-4)GlcNAc(b1-6)GalNAc
# Method in brief: as §1
# [33] = molecular target: Gal(a1-4)Gal(b1-4)GlcNAc(b1-2)Man(a1-3)[Gal(a1-4)Gal(b1-4)GlcNAc(b1-2)Man(a1-6)]Man(b1-4)GlcNAc(b1-4)GlcNAc
# Method in brief: as §1
# [34] = molecular target: Gal(b1-3)GlcNAc(b1-6)GalNAc
# Method in brief: as §1
# [35] = molecular target: Gal(b1-4)GlcNAc
# Method in brief: as §1
# [36] = molecular target: Gal(b1-4)GlcNAc(b1-3)Gal(b1-4)Glc
# Method in brief: as §1
# [37] = molecular target: Gal(b1-4)GlcNAc(b1-3)Gal(b1-4)GlcNAc(b1-3)GalNAc
# Method in brief: as §1
# [38] = molecular target: Gal(b1-4)GlcNAc(b1-6)Gal(b1-4)GlcNAc(b1-6)GalNAc
# Method in brief: as §1
# [39] = molecular target: GalNAc(b1-3)Gal
# Method in brief: as §1
# [40] = molecular target: GalNAc(b1-3)Gal(a1-6)Gal(b1-4)Glc
# Method in brief: as §1
# [41] = molecular target: GalNAc(b1-4)GlcNAc(b1-3)GalNAc(b1-4)GlcNAc
# Method in brief: as §1
# [42] = molecular target: GlcNAc(a1-4)Gal(b1-3)GlcNAc
# Method in brief: as §1
# [43] = molecular target: GlcNAc(b1-3)Gal(b1-4)GlcNAc(b1-3)Gal(b1-4)GlcNAc
# Method in brief: as §1
# [44] = molecular target: GlcNAc(b1-3)Gal(b1-4)GlcNAc(b1-3)GalNAc
# Method in brief: as §1
binder,measurement,setting,value
B1,glycan array binding signal (z-score),[1],2.25
same,glycan array binding signal (z-score),[2],-0.223
same,glycan array binding signal (z-score),[3],-0.16
same,glycan array binding signal (z-score),[4],-0.24
same,glycan array binding signal (z-score),[5],-0.249
same,glycan array binding signal (z-score),[6],5.97
same,glycan array binding signal (z-score),[7],-0.161
same,glycan array binding signal (z-score),[8],-0.233
same,glycan array binding signal (z-score),[9],6.31
same,glycan array binding signal (z-score),[10],5.63
same,glycan array binding signal (z-score),[11],3.46
same,glycan array binding signal (z-score),[12],6.85
same,glycan array binding signal (z-score),[13],-0.229
same,glycan array binding signal (z-score),[14],-0.244
same,glycan array binding signal (z-score),[15],-0.24
same,glycan array binding signal (z-score),[16],-0.244
B2,glycan array binding signal (z-score),[1],-0.261
same,glycan array binding signal (z-score),[17],4.02
same,glycan array binding signal (z-score),[18],-0.238
same,glycan array binding signal (z-score),[19],-0.261
same,glycan array binding signal (z-score),[20],-0.249
same,glycan array binding signal (z-score),[21],-0.27
same,glycan array binding signal (z-score),[22],0.966
same,glycan array binding signal (z-score),[23],0.534
same,glycan array binding signal (z-score),[24],-0.017
same,glycan array binding signal (z-score),[25],-0.22
same,glycan array binding signal (z-score),[26],4.68
same,glycan array binding signal (z-score),[27],4.73
same,glycan array binding signal (z-score),[28],1.06
same,glycan array binding signal (z-score),[29],4.29
same,glycan array binding signal (z-score),[30],-0.221
same,glycan array binding signal (z-score),[31],-0.225
same,glycan array binding signal (z-score),[32],4.16
same,glycan array binding signal (z-score),[33],-0.244
same,glycan array binding signal (z-score),[34],3.91
same,glycan array binding signal (z-score),[35],-0.075
same,glycan array binding signal (z-score),[36],-0.284
same,glycan array binding signal (z-score),[37],-0.303
same,glycan array binding signal (z-score),[38],-0.256
same,glycan array binding signal (z-score),[7],4.67
same,glycan array binding signal (z-score),[39],4.13
same,glycan array binding signal (z-score),[40],4.47
same,glycan array binding signal (z-score),[41],3.79
same,glycan array binding signal (z-score),[42],-0.306
same,glycan array binding signal (z-score),[43],0.5
same,glycan array binding signal (z-score),[44],-0.327
